Calls of active or inactive are those of the source.
What was measured:
[1] = E. coli DRC41 culture turbidity changes, primary screen, E. coli filamentation inducer project, strain DRC41, OD650, 48 h (AID 1152);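 note: E. coli MC1000 strain DRC41 lacking acrAB efflux pump and sulA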; settings: E. coli DRC41 (acrAB sulA), higher = more signal, called active from +8 up or from −8 down
[2] = small-molecule binders of probe aLefty1, primary screen, biochemical, small-molecule microarray, 635/667 nm fluorescence (AID 1153); settings: higher = more signal;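 note: score merges spot fluorescence with signal-to-noise ratio from the scanned slide images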
[3] = PSAC antagonists in infected red cells, primary screen, cell-based, P. falciparum Indochina, OD700, 1 h (AID 1154); settings: P. falciparum Indochina infected RBC osmotic lysis, higher = more signal, called active from +8 up or from −8 down
[4] = PSAC antagonists in infected red cells, primary screen, cell-based, P. falciparum Indochina, OD700, 2 h (AID 1155);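 note: lysis reports solute entry through the parasite surface anion channel PSAC; channel blockers reduce lysis of infected cells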; settings: P. falciparum Indochina infected erythrocytes, osmotic lysis OD700; higher = more signal, called active from +8 up or from −8 down
[5] = osmotic lysis modulators in infected erythrocytes, primary screen, PSAC antagonist project, cell-based, P. falciparum Indochina, OD700, 3 h (AID 1156); settings: higher = more signal, called active from +8 up or from −8 down
[6] = PSAC antagonists in infected red cells, primary screen, cell-based, P. falciparum Indochina, OD700, 18 h (AID 1157); settings: P. falciparum Indochina infected erythrocytes, osmotic lysis OD700, 18 h; higher = more signal, called active from +8 up or from −8 down
[7] = modulators of S6 phosphorylation in cells, primary screen, cell-based, A549, cytoblot, luminescence, serum-stimulated (AID 1158); settings: A549 phospho-S6 cytoblot, 5 h, higher = more signal;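 note: serum-stimulated A549 lung adenocarcinoma cells; signal is phosphorylated S6 detected by cytoblot immunostaining with HRP secondary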
[8] = target: NADPH oxidase 2 (Homo sapiens) (UniProt P04839); assay: NOX2-dependent H2O2 signal modulators, primary screen, NOX inhibitor project, cell-based, HEK293-NOX2, PMA-stimulated, Amplex Red fluorescence (AID 1159); settings: 45 min, higher = more signal, called active from +8 up or from −8 down; note: test concentration not given here
[9] = target: NADPH oxidase 4 (Homo sapiens) (UniProt Q9NPH5); assay: NOX4-dependent H2O2 signal modulators, primary screen, NOX inhibitor project, cell-based, HEK293-NOX4, tetracycline-induced, Amplex Red fluorescence (AID 1160); settings: 45 min, higher = more signal, called active from +8 up or from −8 down
[10] = target: NADPH oxidase 5 (Homo sapiens) (UniProt Q96PH1); assay: NOX5-dependent H2O2 signal modulators, primary screen, NOX inhibitor project, cell-based, HEK293-NOX5, Amplex Red fluorescence (AID 1161); settings: HEK293-NOX5, ionomycin, 45 min, higher = more signal
[11] = A549 cell viability effects, profiling panel, calcein-AM fluorescence, 48 h, basal (AID 1162); settings: higher = more signal; note: test concentration not given here
[12] = adipocyte viability effects, profiling panel, cell-based, 3T3-L1 adipocytes, calcein-AM fluorescence, 48 h, basal (AID 1163); settings: 3T3-L1 adipocytes viability, higher = more signal; note: test concentration not given here
[13] = HepG2 cell viability effects, profiling panel, calcein-AM fluorescence, 48 h, basal (AID 1164); settings: higher = more signal; note: test concentration not given here
[14] = MM1S cell viability effects, profiling panel, calcein-AM fluorescence, 48 h, basal (AID 1165); settings: higher = more signal;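 note: viability of MM1S multiple myeloma cells under basal unstimulated conditions; test concentration not given here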
[15] = basal RPMI8226 viability, no added stimulus, profiling panel, cell-based, calcein-AM fluorescence, 48 h, PK04 Diversity Set (AID 1166); settings: RPMI8226 myeloma viability, higher = more signal;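 note: cells grown under basal conditions without added stimulus; test concentration not given here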
[16] = basal HepG2 mitochondrial membrane potential changes, profiling panel, cell-based, JC-1 fluorescence, 24 h, 100 nL compound (AID 1167); settings: higher = more signal; note: test concentration not given here
[17] = basal 3T3-L1 adipocyte mitochondrial potential changes, profiling panel, cell-based, JC-1 fluorescence, 3T3-L1 adipocytes, 24 h, 100 nL compound (AID 1168); settings: JC-1 mitochondrial fluorescence, higher = more signal, called active from +8 up or from −8 down; note: test concentration not given here
[18] = basal RPMI8226 mitochondrial membrane potential changes, profiling panel, cell-based, JC-1 fluorescence, 24 h, 100 nL compound (AID 1169); settings: RPMI8226 myeloma, JC-1 mitochondrial potential fluorescence, higher = more signal; note: test concentration not given here
[19] = basal MM1S mitochondrial membrane potential changes, profiling panel, cell-based, JC-1 fluorescence, 24 h, 100 nL compound (AID 1170); settings: higher = more signal; note: test concentration not given here
[20] = A549 lung cancer cell viability effects, profiling panel, resazurin fluorescence, 24 h, PK04 Diversity Set (AID 1171); settings: higher = more signal, called active from +8 up or from −8 down; note: test concentration not given here

Chain of NADPH oxidase 5 (Homo sapiens) (Q96PH1 whole entry, looked up): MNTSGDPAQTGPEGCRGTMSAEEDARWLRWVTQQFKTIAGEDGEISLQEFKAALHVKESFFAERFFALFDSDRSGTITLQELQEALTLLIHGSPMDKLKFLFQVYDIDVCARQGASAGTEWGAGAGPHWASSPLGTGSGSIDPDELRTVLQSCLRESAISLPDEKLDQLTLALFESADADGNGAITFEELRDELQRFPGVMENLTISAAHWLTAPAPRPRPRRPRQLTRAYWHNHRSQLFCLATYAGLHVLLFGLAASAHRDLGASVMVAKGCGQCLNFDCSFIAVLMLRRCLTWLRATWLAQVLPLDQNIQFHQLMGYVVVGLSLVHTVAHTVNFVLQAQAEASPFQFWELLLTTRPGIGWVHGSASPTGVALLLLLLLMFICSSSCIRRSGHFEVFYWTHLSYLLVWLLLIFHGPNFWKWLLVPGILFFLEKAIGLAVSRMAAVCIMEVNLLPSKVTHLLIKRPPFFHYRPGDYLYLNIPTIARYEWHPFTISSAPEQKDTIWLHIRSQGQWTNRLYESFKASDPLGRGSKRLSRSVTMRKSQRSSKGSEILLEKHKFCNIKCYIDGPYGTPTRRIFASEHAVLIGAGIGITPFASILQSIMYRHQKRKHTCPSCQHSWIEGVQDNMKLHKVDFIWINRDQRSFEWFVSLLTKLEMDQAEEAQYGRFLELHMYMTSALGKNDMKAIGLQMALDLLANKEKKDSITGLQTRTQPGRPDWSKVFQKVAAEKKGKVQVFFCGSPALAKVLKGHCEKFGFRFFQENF
Chain of NADPH oxidase 2 (Homo sapiens) (P04839 whole entry, looked up): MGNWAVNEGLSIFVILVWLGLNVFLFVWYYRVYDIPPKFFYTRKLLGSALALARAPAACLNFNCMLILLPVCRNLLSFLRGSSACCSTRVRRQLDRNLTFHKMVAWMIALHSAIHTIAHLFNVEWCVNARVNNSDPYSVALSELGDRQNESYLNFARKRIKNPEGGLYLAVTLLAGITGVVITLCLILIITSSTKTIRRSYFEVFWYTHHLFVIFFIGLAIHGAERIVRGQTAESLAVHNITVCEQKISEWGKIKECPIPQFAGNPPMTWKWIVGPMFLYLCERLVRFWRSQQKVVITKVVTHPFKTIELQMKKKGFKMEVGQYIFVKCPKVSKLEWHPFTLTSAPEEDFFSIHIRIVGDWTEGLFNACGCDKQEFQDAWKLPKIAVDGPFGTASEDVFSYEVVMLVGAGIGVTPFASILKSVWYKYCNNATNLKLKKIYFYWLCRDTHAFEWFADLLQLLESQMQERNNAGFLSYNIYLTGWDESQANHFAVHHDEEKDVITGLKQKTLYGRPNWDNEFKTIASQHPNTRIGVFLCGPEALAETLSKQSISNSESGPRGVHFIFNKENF
Chain of NADPH oxidase 4 (Homo sapiens) (Q9NPH5 whole entry, looked up): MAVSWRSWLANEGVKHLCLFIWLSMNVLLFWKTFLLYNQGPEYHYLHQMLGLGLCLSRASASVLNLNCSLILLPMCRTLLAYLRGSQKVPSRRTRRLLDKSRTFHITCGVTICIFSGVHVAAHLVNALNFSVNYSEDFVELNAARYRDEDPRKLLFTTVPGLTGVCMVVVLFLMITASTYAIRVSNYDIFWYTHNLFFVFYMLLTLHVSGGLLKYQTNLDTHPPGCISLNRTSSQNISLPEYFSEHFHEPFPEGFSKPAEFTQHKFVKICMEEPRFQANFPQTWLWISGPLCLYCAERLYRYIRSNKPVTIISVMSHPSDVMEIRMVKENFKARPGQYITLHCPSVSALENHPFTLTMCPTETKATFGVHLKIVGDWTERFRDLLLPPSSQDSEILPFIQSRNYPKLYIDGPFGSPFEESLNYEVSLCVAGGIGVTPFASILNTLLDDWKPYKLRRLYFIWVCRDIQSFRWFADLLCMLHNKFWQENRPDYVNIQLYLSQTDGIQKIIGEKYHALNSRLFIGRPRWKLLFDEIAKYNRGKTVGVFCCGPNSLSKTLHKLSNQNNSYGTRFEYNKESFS

COC(=O)C1=C(C)N(Cc2ccccc2)[C@]23O[C@](C(=O)OC)(C(=O)N2[C@@H]1c1ccccc1)[C@H]1CCOC(=O)[C@H]13
z-score [1]: -0.238 (inactive)
composite z-score [2]: -0.0984
z-score [3]: 0.951 (inactive)
z-score [4]: -0.0468 (inactive)
z-score [5]: 1.3 (inactive)
z-score [6]: 0.443 (inactive)
z-score [7]: -0.537
z-score [8]: 0.902 (inactive)
z-score [9]: 0.805 (inactive)
z-score [10]: 1.06
z-score [11]: 0.589
z-score [12]: 0.109
z-score [13]: -0.21
z-score [14]: 0.0449
z-score [15]: -0.808
z-score [16]: 0.74
z-score [17]: 0.642 (inactive)
z-score [18]: -0.139
z-score [19]: -0.0135
z-score [20]: 0.516 (inactive)

CC(C)CON=C1C[C@@H](O)[C@@H](O)[C@@H]2[C@@H]3C(=O)N(C[C@@H]4CCCO4)C(=O)[C@@H]3CC[C@H]12
z-score [1]: 0.165 (inactive)
composite z-score [2]: -0.0559
z-score [3]: 0.0811 (inactive)
z-score [4]: 0.449 (inactive)
z-score [5]: -0.425 (inactive)
z-score [6]: -0.0131 (inactive)
z-score [7]: -0.383
z-score [8]: 0.202 (inactive)
z-score [9]: 0.313 (inactive)
z-score [10]: -0.61
z-score [11]: -0.31
z-score [12]: -0.528
z-score [13]: -0.222
z-score [14]: 0.12
z-score [15]: -0.259
z-score [16]: -0.637
z-score [17]: -1.27 (inactive)
z-score [18]: 0.347
z-score [19]: 0.0335
z-score [20]: 0.322 (inactive)

CN(C)C(=O)[C@@]1(Cc2ccccc2)N=C(c2ccc(OCCCO)cc2)O[C@H]1c1ccccc1CN=[N+]=[N-]
z-score [1]: 0.374 (inactive)
composite z-score [2]: 0.981
z-score [3]: 14.9 (active)
z-score [4]: 1.15 (inactive)
z-score [5]: 0.882 (inactive)
z-score [6]: 0.0009 (inactive)
z-score [7]: -0.474
z-score [8]: -1.75 (inactive)
z-score [9]: 1.17 (inactive)
z-score [10]: 0.163
z-score [11]: -0.309
z-score [12]: -0.562
z-score [13]: -0.903
z-score [14]: -0.74
z-score [15]: -2.6
z-score [16]: -0.12
z-score [17]: -0.775 (inactive)
z-score [18]: -0.913
z-score [19]: -0.589
z-score [20]: -0.348 (inactive)

CCc1cc2c(nc1CC)CCN(CCC(C)=NOC(C)CN1CCCc3nc(C)c(C)cc31)C2 (stereo not given)
z-score [1]: -1.97 (inactive)
composite z-score [2]: 0.876
z-score [3]: 2.25 (inactive)
z-score [4]: -0.0243 (inactive)
z-score [5]: 0.0813 (inactive)
z-score [6]: 0.146 (inactive)
z-score [7]: -1.08
z-score [8]: -1.41 (inactive)
z-score [9]: -0.293 (inactive)
z-score [10]: -1.86
z-score [11]: 0.566
z-score [12]: -0.326
z-score [13]: 0.595
z-score [14]: -2.4
z-score [15]: -0.305
z-score [16]: 1.31
z-score [17]: -0.415 (inactive)
z-score [18]: -0.668
z-score [19]: -0.342
z-score [20]: 0.103 (inactive)

C=CCNC(=O)[C@H]1[C@@H]2C(=O)O[C@@H](c3ccccc3)[C@@H](c3ccccc3)N2[C@@H](c2ccc(O)cc2)[C@]12C(=O)N(C(=O)OCCOC)c1ccc(C#CC3=CCCCC3)cc12
z-score [1]: -0.383 (inactive)
composite z-score [2]: 1.81
z-score [3]: 1.65 (inactive)
z-score [4]: 0.929 (inactive)
z-score [5]: 0.0207 (inactive)
z-score [6]: 0.506 (inactive)
z-score [7]: -0.25
z-score [8]: 1.96 (inactive)
z-score [9]: -0.149 (inactive)
z-score [10]: 1.47
z-score [11]: -1.1
z-score [12]: 0.537
z-score [13]: -0.444
z-score [14]: -2.53
z-score [15]: -3.23
z-score [16]: -1.47
z-score [17]: -0.777 (inactive)
z-score [18]: -0.611
z-score [19]: -0.324
z-score [20]: 0.512 (inactive)

Cc1cc2c(nc1C)CCCN2CC(C)ON=C1[C@H]2CCn3c(=O)n(-c4ccccc4)c(=O)n3[C@H]2[C@H](O)[C@@H]2O[C@H]12 (stereo not given in full)
z-score [1]: -1.46 (inactive)
composite z-score [2]: 0.0037
z-score [3]: 1.21 (inactive)
z-score [4]: 0.283 (inactive)
z-score [5]: 1.27 (inactive)
z-score [6]: 0.513 (inactive)
z-score [7]: -0.415
z-score [8]: -0.435 (inactive)
z-score [9]: -0.00359 (inactive)
z-score [10]: -0.832
z-score [11]: -0.457
z-score [12]: 0.0888
z-score [13]: -0.56
z-score [14]: -1.83
z-score [15]: -0.0008
z-score [16]: -0.788
z-score [17]: -1.38 (inactive)
z-score [18]: 0.477
z-score [19]: 0.327
z-score [20]: -0.702 (inactive)

O=C(CS)NCCCCCNC(=O)[C@@H]1C[C@@H]2C(=O)N[C@@H](Cc3ccccc3)C(=O)N2[C@@H]1c1ccc(O)cc1
z-score [1]: 0.942 (inactive)
composite z-score [2]: 0.0839
z-score [3]: 10.1 (active)
z-score [4]: 1.07 (inactive)
z-score [5]: -0.676 (inactive)
z-score [6]: 0.325 (inactive)
z-score [7]: -0.205
z-score [8]: 0.727 (inactive)
z-score [9]: -0.142 (inactive)
z-score [10]: 0.0233
z-score [11]: 0.557
z-score [12]: 0.239
z-score [13]: 1.15
z-score [14]: 0.477
z-score [15]: 0.617
z-score [16]: -0.0506
z-score [17]: -0.325 (inactive)
z-score [18]: 0.149
z-score [19]: -0.625
z-score [20]: -0.181 (inactive)

Cn1cccc1C(O)C1C=CC2C(=O)NC(=O)C2N1Nc1ccccn1 (stereo not given)
z-score [1]: -1.07 (inactive)
composite z-score [2]: -0.289
z-score [3]: 2.33 (inactive)
z-score [4]: 2.41 (inactive)
z-score [5]: 0.801 (inactive)
z-score [6]: 1.49 (inactive)
z-score [7]: -1.14
z-score [8]: -2.54 (inactive)
z-score [9]: -4.94 (inactive)
z-score [10]: -5.28
z-score [11]: -1.77
z-score [12]: -0.0273
z-score [13]: -2.88
z-score [14]: -1.99
z-score [15]: -3.88
z-score [16]: -4.01
z-score [17]: 1.73 (inactive)
z-score [18]: -1.11
z-score [19]: -1.88
z-score [20]: -1.14 (inactive)

— PubChem BioAssay
